# Key:
# Test in all cases: DAPPL (digital affinity profiling via proximity ligation, sequencing); 10 mM Tris-HCl pH 7.5, 50 mM NaCl, 1 mM DTT, 4% glycerol, room temperature, 30 min; GST-TFs on glutathione beads, 16-mer random dsDNA library, 0.1% formaldehyde crosslink after washing; high values mean tight binding
# FEV = biological target: T1, FEV (Homo sapiens, UniProt Q99581 1-238); details: protein: recombinant; tags: N-terminal GST; dsDNA, one strand shown
# T1 sequence: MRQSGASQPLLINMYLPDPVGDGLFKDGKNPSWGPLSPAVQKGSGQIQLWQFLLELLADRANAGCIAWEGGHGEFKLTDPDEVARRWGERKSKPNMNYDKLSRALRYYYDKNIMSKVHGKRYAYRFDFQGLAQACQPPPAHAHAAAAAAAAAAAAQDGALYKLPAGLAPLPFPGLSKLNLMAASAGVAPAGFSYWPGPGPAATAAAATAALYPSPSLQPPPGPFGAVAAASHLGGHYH
# Summary of the method: (§1)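 Binding signal is defined as a hexamer's read frequency for one factor over its frequency for the tag-only sample. To obtain reads, GST-fused human transcription factors were expressed in yeast, captured on glutathione beads, barcoded with DNA and pooled with that sample. Pools met 200 nmole of a 16-mer random double-stranded DNA library in Tris/NaCl/DTT/glycerol buffer for 30 min at room temperature before washing, 0.1% formaldehyde crosslinking, proximity ligation (BsaI/T4 ligase, 1 h, 37 °C), PCR and Illumina NextSeq500 sequencing.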
# ETV5 = ETV5 (Homo sapiens, UniProt P41161 1-510); details: protein: recombinant; tags: N-terminal GST; dsDNA, one strand shown
# Chain of ETV5 (P41161 whole entry): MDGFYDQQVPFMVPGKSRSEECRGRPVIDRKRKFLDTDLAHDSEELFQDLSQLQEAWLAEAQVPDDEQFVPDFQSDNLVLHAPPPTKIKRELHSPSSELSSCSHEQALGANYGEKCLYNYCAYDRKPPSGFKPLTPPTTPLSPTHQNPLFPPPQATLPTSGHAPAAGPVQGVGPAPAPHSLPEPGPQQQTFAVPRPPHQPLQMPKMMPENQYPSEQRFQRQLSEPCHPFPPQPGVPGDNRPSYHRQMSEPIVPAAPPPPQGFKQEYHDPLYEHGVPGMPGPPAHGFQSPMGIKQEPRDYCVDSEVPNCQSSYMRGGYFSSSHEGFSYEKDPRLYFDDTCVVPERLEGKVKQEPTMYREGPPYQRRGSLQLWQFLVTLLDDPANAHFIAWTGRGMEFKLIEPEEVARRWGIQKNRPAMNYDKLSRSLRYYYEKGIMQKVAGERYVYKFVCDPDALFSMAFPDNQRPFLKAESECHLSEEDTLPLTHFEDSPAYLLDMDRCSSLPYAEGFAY
# Summary of the method: as §1
# HSF1 = HSF1 (Homo sapiens, UniProt Q00613 1-529); details: protein: recombinant; tags: N-terminal GST; chain copies: 3; dsDNA, one strand shown
# Chain of HSF1 (Q00613 whole entry): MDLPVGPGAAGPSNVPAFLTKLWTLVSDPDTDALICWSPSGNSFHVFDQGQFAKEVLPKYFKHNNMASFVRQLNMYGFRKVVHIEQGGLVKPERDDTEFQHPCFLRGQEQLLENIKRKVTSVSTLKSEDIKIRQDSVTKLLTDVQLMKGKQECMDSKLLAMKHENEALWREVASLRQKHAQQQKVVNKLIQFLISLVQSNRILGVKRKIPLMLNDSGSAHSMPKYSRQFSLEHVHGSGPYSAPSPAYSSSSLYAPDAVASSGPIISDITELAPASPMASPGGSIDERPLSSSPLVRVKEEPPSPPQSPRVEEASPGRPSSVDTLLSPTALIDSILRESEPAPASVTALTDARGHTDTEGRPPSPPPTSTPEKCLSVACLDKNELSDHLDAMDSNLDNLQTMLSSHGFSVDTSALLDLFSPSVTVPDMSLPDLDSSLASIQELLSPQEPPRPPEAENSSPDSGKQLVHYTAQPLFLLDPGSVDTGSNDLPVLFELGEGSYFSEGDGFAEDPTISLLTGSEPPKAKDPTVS
# Summary of the method: as §1
# SPIC = biological target: T2, SPIC (Homo sapiens, UniProt Q8N5J4 1-248); details: protein: recombinant; tags: N-terminal GST; dsDNA, one strand shown
# T2 sequence: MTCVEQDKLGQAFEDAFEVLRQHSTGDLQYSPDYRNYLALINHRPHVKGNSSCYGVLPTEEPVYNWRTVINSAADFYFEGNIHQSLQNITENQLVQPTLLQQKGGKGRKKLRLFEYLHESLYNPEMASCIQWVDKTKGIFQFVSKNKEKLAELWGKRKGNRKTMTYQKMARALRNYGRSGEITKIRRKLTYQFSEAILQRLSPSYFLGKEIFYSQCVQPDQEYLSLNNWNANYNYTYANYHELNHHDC
# Summary of the method: as §1
# ELF4 = ELF4 (Homo sapiens, UniProt Q99607 1-663); details: protein: recombinant; tags: N-terminal GST; dsDNA, one strand shown
# Chain of ELF4 (Q99607 whole entry): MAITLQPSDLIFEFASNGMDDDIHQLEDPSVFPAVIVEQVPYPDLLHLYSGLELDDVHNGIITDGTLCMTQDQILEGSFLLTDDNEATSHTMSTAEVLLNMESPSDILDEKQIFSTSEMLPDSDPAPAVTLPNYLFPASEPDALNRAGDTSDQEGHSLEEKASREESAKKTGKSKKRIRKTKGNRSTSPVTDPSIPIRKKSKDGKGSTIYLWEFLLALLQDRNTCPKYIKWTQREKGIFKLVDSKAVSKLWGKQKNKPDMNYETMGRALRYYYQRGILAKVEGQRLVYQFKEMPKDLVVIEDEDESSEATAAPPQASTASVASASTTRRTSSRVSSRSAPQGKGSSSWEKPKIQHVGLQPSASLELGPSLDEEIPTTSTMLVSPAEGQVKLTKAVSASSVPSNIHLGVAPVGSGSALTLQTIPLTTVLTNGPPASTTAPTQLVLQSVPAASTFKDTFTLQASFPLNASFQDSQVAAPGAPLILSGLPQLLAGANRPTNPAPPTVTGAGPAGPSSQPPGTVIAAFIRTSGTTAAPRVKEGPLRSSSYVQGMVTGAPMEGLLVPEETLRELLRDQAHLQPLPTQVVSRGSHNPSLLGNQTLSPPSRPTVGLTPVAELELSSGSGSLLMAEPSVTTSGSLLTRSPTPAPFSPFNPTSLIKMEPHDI
# Summary of the method: as §1
# ELK4 = biological target: T3, ELK4 (Homo sapiens, UniProt P28324-2 1-405); details: protein: recombinant; tags: N-terminal GST; dsDNA, one strand shown
# T3 sequence: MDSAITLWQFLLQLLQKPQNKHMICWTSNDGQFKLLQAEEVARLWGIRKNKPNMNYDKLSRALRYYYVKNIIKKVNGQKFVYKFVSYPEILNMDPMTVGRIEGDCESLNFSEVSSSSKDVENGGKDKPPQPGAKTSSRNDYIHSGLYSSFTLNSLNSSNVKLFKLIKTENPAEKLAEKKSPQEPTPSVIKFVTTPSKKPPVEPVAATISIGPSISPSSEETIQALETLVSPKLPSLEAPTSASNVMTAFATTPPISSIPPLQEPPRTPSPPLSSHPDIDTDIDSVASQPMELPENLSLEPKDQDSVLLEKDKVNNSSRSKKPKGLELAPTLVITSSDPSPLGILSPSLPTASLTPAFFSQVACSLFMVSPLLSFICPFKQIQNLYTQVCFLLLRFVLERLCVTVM
# Summary of the method: as §1
# ETV2 = biological target: T4, ETV2 (Homo sapiens, UniProt O00321 1-342); details: protein: recombinant; tags: N-terminal GST; dsDNA, one strand shown
# T4 sequence: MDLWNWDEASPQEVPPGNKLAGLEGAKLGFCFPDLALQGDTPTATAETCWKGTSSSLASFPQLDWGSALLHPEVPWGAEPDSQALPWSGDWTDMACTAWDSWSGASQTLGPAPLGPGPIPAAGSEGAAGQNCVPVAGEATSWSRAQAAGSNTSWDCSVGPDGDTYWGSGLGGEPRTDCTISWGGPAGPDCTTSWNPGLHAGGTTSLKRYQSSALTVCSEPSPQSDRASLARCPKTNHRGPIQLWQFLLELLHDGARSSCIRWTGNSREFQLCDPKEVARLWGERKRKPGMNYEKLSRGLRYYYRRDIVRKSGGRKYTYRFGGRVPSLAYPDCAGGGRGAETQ
# Summary of the method: as §1
# ELF3 = biological target: T5, ELF3 (Homo sapiens, UniProt P78545 1-371); details: protein: recombinant; tags: N-terminal GST; dsDNA, one strand shown
# T5 sequence: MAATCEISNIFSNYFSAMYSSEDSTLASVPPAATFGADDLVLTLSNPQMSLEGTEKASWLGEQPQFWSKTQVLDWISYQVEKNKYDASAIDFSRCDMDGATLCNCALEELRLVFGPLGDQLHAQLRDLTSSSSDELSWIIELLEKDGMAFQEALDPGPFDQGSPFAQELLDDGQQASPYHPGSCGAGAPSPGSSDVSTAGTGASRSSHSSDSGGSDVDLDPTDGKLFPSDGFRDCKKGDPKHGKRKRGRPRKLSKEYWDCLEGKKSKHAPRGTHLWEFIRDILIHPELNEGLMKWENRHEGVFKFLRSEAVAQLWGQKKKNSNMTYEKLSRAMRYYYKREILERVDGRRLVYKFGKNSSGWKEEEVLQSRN
# Summary of the method: as §1
# CRX = CRX (Homo sapiens, UniProt O43186 1-299); details: protein: recombinant; tags: N-terminal GST; dsDNA, one strand shown
# Chain of CRX (O43186 whole entry): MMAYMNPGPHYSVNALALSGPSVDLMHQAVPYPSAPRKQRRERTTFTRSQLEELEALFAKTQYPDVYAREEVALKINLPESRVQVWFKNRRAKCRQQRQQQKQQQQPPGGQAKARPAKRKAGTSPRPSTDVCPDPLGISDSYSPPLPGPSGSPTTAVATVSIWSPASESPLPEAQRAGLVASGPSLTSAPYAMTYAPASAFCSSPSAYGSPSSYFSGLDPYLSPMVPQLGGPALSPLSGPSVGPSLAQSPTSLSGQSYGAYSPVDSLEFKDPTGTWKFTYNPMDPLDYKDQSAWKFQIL
# Summary of the method: as §1
# ETV1 = ETV1 (Homo sapiens, UniProt P50549 1-477); details: protein: recombinant; tags: N-terminal GST; dsDNA, one strand shown
# Chain of ETV1 (P50549 whole entry): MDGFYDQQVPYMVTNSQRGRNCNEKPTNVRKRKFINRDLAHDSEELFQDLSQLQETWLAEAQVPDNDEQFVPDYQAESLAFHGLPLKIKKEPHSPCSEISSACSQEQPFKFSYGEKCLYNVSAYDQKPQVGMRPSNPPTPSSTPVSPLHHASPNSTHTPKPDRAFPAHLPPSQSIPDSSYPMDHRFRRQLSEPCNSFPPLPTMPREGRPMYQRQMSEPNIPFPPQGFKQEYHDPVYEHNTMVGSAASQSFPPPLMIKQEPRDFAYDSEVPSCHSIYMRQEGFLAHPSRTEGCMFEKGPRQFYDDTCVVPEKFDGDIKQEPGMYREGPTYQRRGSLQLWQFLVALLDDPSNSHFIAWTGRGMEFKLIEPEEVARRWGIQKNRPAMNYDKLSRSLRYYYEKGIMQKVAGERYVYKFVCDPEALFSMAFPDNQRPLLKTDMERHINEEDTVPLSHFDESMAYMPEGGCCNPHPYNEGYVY
# Summary of the method: as §1
sequence,measurement,setting,value
ATATCG,binding signal,FEV,"1.1 fold enrichment (6-mer frequency, TF over GST control)"
same,binding signal,ETV5,"1.16 fold enrichment (6-mer frequency, TF over GST control)"
same,binding signal,HSF1,"1.14 fold enrichment (6-mer frequency, TF over GST control)"
same,binding signal,SPIC,"1.07 fold enrichment (6-mer frequency, TF over GST control)"
same,binding signal,ELF4,"1.22 fold enrichment (6-mer frequency, TF over GST control)"
same,binding signal,ELK4,"1.21 fold enrichment (6-mer frequency, TF over GST control)"
same,binding signal,ETV2,"1.18 fold enrichment (6-mer frequency, TF over GST control)"
same,binding signal,ELF3,"1.02 fold enrichment (6-mer frequency, TF over GST control)"
same,binding signal,CRX,"1.07 fold enrichment (6-mer frequency, TF over GST control)"
same,binding signal,ETV1,"1.22 fold enrichment (6-mer frequency, TF over GST control)"

# Reference: paper PMC7862700, “An all-to-all approach to the identification of sequence-specific readers for epigenetic DNA modifications on cytosine”
